Values joined by “and” are separate entries in the source; they are usually repeats but may differ in a detail not shown here. Equal values may be shown once. Inconclusive results are not listed. Active and inactive are the calls of the source. Calls follow the shape of the dose curve; as a rule, active = well fitted curve in the direction sought with a large enough effect; inconclusive = small, poorly fitted or top-dose-only effect, or another doubt; inactive = no such curve, though single readings can be large; an effect the other way counts as inactive or inconclusive.
Legend:
[1] = qHTS Assay for Identifying Gametocytocidal Compounds (AID 743244);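 also: % is scaled to controls: 0 for no effect and ±100 for the full control effect; actives lower the fluorescent signal which means gametocytes are killed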; settings: P. falciparum 3D7 stage III-V gametocytes, alamarBlue, 72 h; max response: stronger effect = lower value
Method in brief: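 3D7 gametocytes, stages III–V, 20,000/well; cpd 72 h, 37 °C/5% CO2; + alamarBlue 24 h; fluor. Ex 525/Em 598.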

[2] = qHTS assay for measurement of the activity of small molecule inhibitors on Zika virus induced Caspase-3 activity in human iPSC derived neural progenitor cells (hNPCs) (AID 1224857); also: % of control where 0% means no effect; nearly all actives have a fitted effect of over 65% in size
Method in brief: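 Cells were plated at 350 per well and grown 16 to 20 hours. Compound pretreatment lasted one hour, after which ZIKV (2 FFU/cell) was added for 6 hours. Percent inhibition was normalized between uninfected and infected controls.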

[3] = qHTS assay for measurement of the activity of small molecule inhibitors on Zika virus induced Caspase-3 activity in human astrocytoma cells (AID 1224859);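 also: plate controls were ZIKV-infected untreated cells for no effect and uninfected cells for full effect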
Method in brief: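 Percent inhibition of virus-induced caspase-3/7 signal is calculated against uninfected and ZIKV-infected control cells. Cells are SNB-19, infected at 2 FFU/cell for 6 h after 1 h compound exposure.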

[4] = P-glycoprotein substrates identified in KB-8-5-11 adenocarcinoma cell line, qHTS therapeutic library screen (AID 1346987); also: nearly all actives have a fitted effect of over 65% in size
Method in brief: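 Steps: plate 500 KB-8-5-11 cells/well in DMEM + 10% FCS (colchicine removed); pin compounds in dose-response; incubate 72 h, 37 degree C, 5% CO2; add CellTiter-Glo, 5 min; read luminescence.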

[5] = NS1 protein of Zika virus - qHTS assay to identify small molecule inhibitors in human HEK 293 cells (AID 1347053);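 also: series mostly up to about 46 µM; plate controls were infected untreated cells for no effect and uninfected cells for full effect; nearly all actives have a fitted effect of over 55% in size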
Method in brief: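 HEK 293 cells pretreated with compound for 1 h, then infected with ZIKV MR766 (MOI 0.5) for 24 h at 37 C. NS1 detected by TR-FRET with two anti-NS1 antibodies; normalized to uninfected (0%) and infected (100%) wells.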

[6] = qHTS of pediatric cancer cell lines to identify multiple opportunities for drug repurposing: Primary screen for TC32 cells (AID 1347089); also: % is scaled to controls: 0 for no effect and ±100 for the full control effect; nearly all actives have a fitted effect of over 60% in size
Method in brief: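 A viability screen of TC32 cells was run over 48 h, with primary MIPE doses spanning 0.78 nM–46 µM and NPC doses 0.59 nM–46 µM. ATP luminescence (CellTiter-Glo) served as the read-out.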

[7] = qHTS assay for cell viability of HEK293 cells (AID 743288); settings: ATP luminescence (CellTiter-Glo), 18 h, stronger effect = lower value; also: % is scaled to controls: 0 for no effect and ±100 for the full control effect; nearly all actives have a fitted effect of over 50% in size
Method in brief: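 Luminescent ATP quantitation served as the viability read-out. Cells (parental HEK293, 2,000/well) received compounds after at least 5 h at 37 C and were exposed for 18 h before a 30 min room-temperature reagent step.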

[8] = qHTS assay for cell viability of the p53RE-bla HCT-116 cell line (AID 743292); also: % is scaled to controls: 0 for no effect and ±100 for the full control effect; nearly all actives have a fitted effect of over 55% in size
Method in brief: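 HCT-116 p53RE-bla cells seeded 4,000/well; 5 h at 37 C; compound (DMSO) added; 16 h at 37 C; CellTiter-Glo added, 30 min RT; luminescence read.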

C1N2CN3CN1CN(C2)C3
inactive: max response [1] 2.07% | Potency [2] | outcome [3] | Potency [4] | Potency [5] | Potency [6]

O=C(c1ccccc1)c1ccccc1
inactive: max response [1] -8.14% | max response [7] -5.39% and 4.23% | Potency [8] | Potency [2] | outcome [3] | Potency [4] | Potency [5] | Potency [6]

CC1c2ccccc2CN1NC(=O)c1ccc(Cl)c(S(N)(=O)=O)c1 (stereo not given)
inactive: max response [1] 33.5% | Potency [2] | outcome [3] | Potency [4] | Potency [5] | Potency [6]

CCCCCC[C@@H](CCC)C(=O)O
inactive: max response [1] 16.9% | Potency [2] | outcome [3] | Potency [4] | Potency [5] | Potency [6]

CC(C)=CCC/C(C)=C/CC/C(C)=C/CCC(=O)OC/C=C(\C)CCC=C(C)C
inactive: max response [1] -4.29% | Potency [2] | outcome [3] | Potency [4] | Potency [5] | Potency [6]

CN(C(=O)C(Cl)Cl)c1ccc(OC(=O)c2ccco2)cc1
inactive: max response [1] 8.61% | Potency [2] | outcome [3] | Potency [4] | Potency [5] | Potency [6]

CC(C)C(C)(C)C(C)(C)C(C)(C)S
inactive: max response [1] 40.1% | max response [7] 6.58% and -3.43% | Potency [8] | Potency [2] | outcome [3] | Potency [4] | Potency [5] | Potency [6]

CN1C(=O)CC(C)(c2ccccc2)C1=O (stereo not given)
inactive: max response [1] -8.12% | Potency [2] | outcome [3] | Potency [4] | Potency [5] | Potency [6]

CCCCC(CC)COC(=O)c1ccccc1C(=O)O (stereo not given)
inactive: max response [1] -17.7% | max response [7] -6.66% and 0.856% | Potency [8] | Potency [2] | outcome [3] | Potency [4] | Potency [5] | Potency [6]

Cc1ccc(O)cc1
inactive: max response [1] -13.3% and 9.92% | max response [7] 0.239% | Potency [8] | Potency [2] | outcome [3] | Potency [4] | Potency [5] | Potency [6]

Oc1ccccc1
inactive: max response [1] 2.14% | max response [7] -3.62% and -6.12% and 4.72% | Potency [8] | Potency [2] | outcome [3] | Potency [4] | Potency [5] | Potency [6]

C[C@@]12CCC[C@H]1[C@@H]1CC[C@H]3C[C@@H](O)CC[C@]3(C)[C@H]1CC2
inactive: max response [1] 4.41% | Potency [2] | outcome [3] | Potency [4] | Potency [5] | Potency [6]

CC(=O)OC/C=C(C)/C=C/C=C(C)/C=C/C1=C(C)CCCC1(C)C
inactive: max response [1] -2.65% | max response [7] -22.5% and -3.76% | Potency [8] | Potency [2] | outcome [3] | Potency [4] | Potency [5] | Potency [6]

O=C(O)CCCC[C@@H]1SC[C@@H]2NC(=O)N[C@@H]21
inactive: max response [1] -7.74% | Potency [2] | outcome [3] | Potency [4] | Potency [5] | Potency [6]

CCc1cc(S(=O)(=O)O)c2cc(C(C)C)cccc1-2
inactive: max response [1] 0.277% | Potency [2] | outcome [3] | Potency [4] | Potency [5] | Potency [6]

COC(=O)c1c(Cl)c(Cl)c(C(=O)OC)c(Cl)c1Cl
inactive: max response [7] -7.06% | Potency [8] | Potency [2] | outcome [3] | Potency [4] | Potency [5] | Potency [6]

COc1cc(C(=O)OC(COCCC(C)C)CN2CCOCC2)cc(OC)c1OC (stereo not given)
inactive: max response [1] 4.25% | Potency [2] | outcome [3] | Potency [4] | Potency [5] | Potency [6]

CCCCC/C=C\C/C=C\CCCCCCCC(=O)NC(C)c1ccccc1 (stereo not given)
inactive: max response [1] -1.75% | Potency [2] | outcome [3] | Potency [4] | Potency [5] | Potency [6]

O=C(O)/C=C(\CC(=O)O)C(=O)O
inactive: max response [1] 8.32% | Potency [2] | outcome [3] | Potency [4] | Potency [5] | Potency [6]

O=C(O)[C@H](O)[C@@H](O)[C@H](O[C@@H]1O[C@H](CO)[C@H](O)[C@H](O)[C@H]1O)[C@H](O)CO
inactive: max response [1] -7.07% | Potency [2] | outcome [3] | Potency [4] | Potency [5] | Potency [6]

Cc1cc(C(C)(C)C)c(O)c(C(C)(C)C)c1
inactive: max response [1] -17.9% | max response [7] -0.0848% and 0.626% | Potency [8] | Potency [2] | outcome [3] | Potency [4] | Potency [5] | Potency [6]

CC1CN(c2cc3c(cc2F)c(=O)c(C(=O)O)cn3-c2ccc(F)cc2F)CCN1 (stereo not given)
inactive: max response [1] -18.1% | activity change, negative = inhibition [2] -6.17% [at 4.53 µM] | activity change, negative = inhibition [3] -1.94% [at 4.53 µM] | Potency [4] | activity change, negative = inhibition [5] -15.5% [at 4.81 µM] | activity change, negative = cytotoxic [6] -4% [at 4.81 µM]

Nc1ccc(O)cc1
inactive: max response [7] -8.77% | Potency [8] | Potency [2] | outcome [3] | Potency [4] | Potency [5] | Potency [6]

Nc1c(NC/C=C\COc2cc(CN3CCCCC3)ccn2)c(=O)c1=O
inactive: max response [1] -0.695% | Potency [2] | outcome [3] | Potency [4] | Potency [5] | Potency [6]

— PubChem BioAssay (NCATS)
